Pol kappa inh: qHTS for Inhibitors of Polymerase Kappa; DNA polymerase kappa (Homo sapiens), Q9UBT6; purified Pol kappa, fluorescent DNA synthesis assay, 10 min; Potency, µM (highest dose often 107 µM), without a hit: at the highest dose activity, negative = inhibition, usual class: inhibitors; hit rate 0.53% among 400,000; AID 588579, 2011; also: potency is read from the fitted curve at half-maximal effect; % is scaled to controls: 0 for no effect and ±100 for the full control effect
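Fluorescent qHTS in 1536-well format: enzyme (10 nM) and compound sat 15 min at room temperature before 50 nM substrate (final) was added. Signal taken at 0 and 10 min; no-enzyme buffer wells were negative controls.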
POLH inh: qHTS for Inhibitors of Polymerase Eta. DNA polymerase eta (Homo sapiens), Q9Y253. recombinant Pol eta, fluorescent DNA replication assay. Potency, µM (titrated, usually from 114 µM), for the others: top-dose activity change, negative = inhibition, usual class: inhibitors. hit rate 1.2% among 390,000. AID 588591, 2011; also: potency is read from the fitted curve at half-maximal effect; % is scaled to controls: 0 for no effect and ±100 for the full control effect
Target sequence (Q9Y253 whole entry, looked up): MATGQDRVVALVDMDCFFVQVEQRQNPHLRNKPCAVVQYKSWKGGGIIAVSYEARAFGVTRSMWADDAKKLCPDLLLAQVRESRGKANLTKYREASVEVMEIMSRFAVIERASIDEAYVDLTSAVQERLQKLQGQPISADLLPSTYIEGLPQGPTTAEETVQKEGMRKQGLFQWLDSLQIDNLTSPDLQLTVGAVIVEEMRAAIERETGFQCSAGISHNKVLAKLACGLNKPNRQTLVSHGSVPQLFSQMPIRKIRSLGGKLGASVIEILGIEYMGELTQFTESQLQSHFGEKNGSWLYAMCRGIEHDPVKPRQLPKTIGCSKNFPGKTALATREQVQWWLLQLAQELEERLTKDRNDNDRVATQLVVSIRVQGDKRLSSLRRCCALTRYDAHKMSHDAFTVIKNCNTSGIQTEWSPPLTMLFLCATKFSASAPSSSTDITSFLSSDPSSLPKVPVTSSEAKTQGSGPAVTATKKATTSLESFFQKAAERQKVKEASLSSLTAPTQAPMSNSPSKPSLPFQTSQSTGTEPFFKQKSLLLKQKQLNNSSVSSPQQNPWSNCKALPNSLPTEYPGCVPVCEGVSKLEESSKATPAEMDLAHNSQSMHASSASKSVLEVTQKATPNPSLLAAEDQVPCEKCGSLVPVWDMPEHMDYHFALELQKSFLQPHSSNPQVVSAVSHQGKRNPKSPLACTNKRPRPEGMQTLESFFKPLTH
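Fluorescent replication assay: 50 nM final substrate added after a 15 min room-temperature compound preincubation with 10 nM enzyme. Signal taken at 0 min and again at 10 min.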
Pol beta inh: qHTS Assay for Inhibitors of DNA Polymerase Beta; hit rate 1.3% among 340,000; Potency, µM (series often up to 114 µM), without a hit: top-dose activity change, negative = inhibition, hits mostly inhibitors; AID 485314, 2010; Pol beta primer extension/strand displacement, fluorescence kinetic; P06746; also: potency is read from the fitted curve at half-maximal effect; % is scaled to controls: 0 for no effect and ±100 for the full control effect
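Kinetic readout of DNA synthesis with strand displacement by Pol beta. Compound and 10 nM enzyme sit 15 min at room temperature; 50 nM substrate starts the reaction, read immediately and at 10 min.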
POLI inh: qHTS for Inhibitors of Polymerase Iota; hit rate 1% among 390,000; DNA polymerase iota (Homo sapiens), Q9UNA4; Potency, µM (doses to about 115 µM), without a hit: at the highest dose activity, negative = inhibition, most hits filed as inhibitors; Pol iota fluorescent replication assay, 10 min; also: potency is read from the fitted curve at half-maximal effect
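Pol iota at 10 nM preincubated 15 min with compounds at room temperature; reaction started with fluorescent substrate, 50 nM final. Fluorescence read kinetically at 0 and 10 min; buffer-only wells as negative control.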
PI5P4K alpha inh: qHTS for Inhibitors of phosphatidylinositol 5-phosphate 4-kinase (PI5P4K) | Phosphatidylinositol 5-phosphate 4-kinase type-2 alpha (Homo sapiens), P48426 | PI5P4Kalpha enzyme, ADP-Glo luminescence, 60 min; hits give low values | max response, % | hit rate 1.2% among 330,000 | AID 652105, 2013; active = max response of -50% or lower; inconclusive = between -30% and -50%; inactive = -30% or higher; also: value at the top dose of about 77 µM; % is scaled to controls: 0 for no effect and ±100 for the full control effect
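Quantitative HTS of the MLSMR library against PI5P4Kalpha with substrate. ATP added last at 5 microM final; room temperature, 60 minutes. Remaining ATP depleted, ADP converted and read as luminescence.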
12-LOX inh: Primary qHTS assay for inhibitors of human arachidonate 12S-lipoxygenase (ALOX12): Round 2; hit rate 1.1% among 580,000; purified 12hLO, xylenol orange hydroperoxide absorbance; Polyunsaturated fatty acid lipoxygenase ALOX12 (Homo sapiens), P18054; Potency, µM (highest dose often 108 µM), for inactives: at the highest dose activity change, negative = inhibition, usual class: inhibitors; AID 1671190, 2021; also: potency is read from the fitted curve at half-maximal effect; % is scaled to controls: 0 for no effect and ±100 for the full control effect
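Hydroperoxide product was detected by ferrous iron/xylenol orange as the 573 to 405 nm absorbance ratio. Arachidonic acid at 40 uM (final) was turned over for 30 min at room temperature by 150 nM human 12hLO, pH 7.0 Hepes buffer, after 15 min compound preincubation.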
Starred values were filed as active, the others as inactive; ? = inconclusive; . = not tested or not shown; ! = not active in a repeat; [ ] = dose if it differs, or a comment. Most compounds without a hit are left out; they make up all but 2.9% or so of the library. Unless noted, calls follow the shape of the dose curve; as a rule, active = well fitted inhibition curve with a large enough effect; inconclusive = small, poorly fitted or top-dose-only effect, or another doubt; inactive = no such curve, though single readings can be large or run the other way.

SMILES	Pol kappa inh	POLH inh	Pol beta inh	POLI inh	PI5P4K alpha inh	12-LOX inh
O=C(O)CCCCCN1C(=O)c2ccc(C(=O)O)cc2C1=O	-11%[60.1 µM]	-10%	6%	23%	.	-9%
CC(NC(=O)c1nn(C)c(=O)c2ccccc12)c1cccs1 (configuration not stated)	.	.	.	.	.	14%
Cc1ccc(CNC(=O)c2ccc(Cn3c(=O)c4ccccc4n(CC(=O)Nc4c(C)cc(C)cc4C)c3=O)cc2)cc1	0%	-27%	?	21%	.	?
COc1ccc(C(=O)n2nc(-c3ccco3)nc2NCc2cccs2)cc1OC	-31%	-5%	9%	-1%	.	7.9µM*
Oc1cc(O)c2c(c1)O[C@H](c1ccc(O)c(O)c1)[C@@H](O)C2	?	28µM*!	13µM*	?	-2	?
Cc1[nH]c2ccc(C(=O)O)cc2c1C	-6%	-5%	7%	?	.	2%
O=c1c2c([nH]c3ccccc13)C(=C1CCCC1)CC2	40µM*	20µM*	32µM*	?	-52*	.
Cc1ccc(/C=C/C(=O)Nc2ccc(N(C)C)cc2)o1	-3%	-6%	0%	25%	-15	?
CCOC(=O)CNC(=O)Nc1nnc(-c2ccc(OCC)cc2)o1	-5%	7%	79µM*	29%	-3	0%
S=C(NC(=NCc1ccccc1)c1ccccc1)Nc1ccccc1	.	.	.	.	.	14µM*
O=S(=O)(c1cccs1)N1CN(CC2CCCO2)c2nc3ccccc3nc21 (configuration not stated)	-4%	1%	1%	14%	.	-16%
COc1cc(/C=N/NC(=O)Cc2nnc(NC(=O)c3ccccc3)s2)ccc1O	-3%	-19%	?	45%	?	1%
COc1ccc(CN2CCN(Cc3c[nH]c4ccccc34)CC2)cc1OC	.	-3%	.	.	0	1.1µM*
CC(Sc1nc(CN2CCOCC2)nc2ccccc12)C(=O)c1ccccc1 (configuration not stated)	.	.	.	.	.	46%
Cc1cc(-c2csc(NC(=O)c3ccc(=O)[nH]c3)n2)c(C)n1Cc1ccccc1	-7%	-14%	20µM*	3%	-23	0%
CCOc1ccc(C(=O)N2CCC3(CC2)NC(=O)N(c2ccc(F)cc2)N3)cc1	.	.	.	.	.	2.2µM*
O=C(/C(=C\c1ccccc1F)c1nc2ccccc2o1)c1ccccc1	.	.	.	.	.	-2%
COc1ccc(O)c(/C=N/NC(=O)c2ccc(N3CCCC3=O)cc2)c1	-45%	-11%	10µM*	?	3	-6%
Cc1nn(-c2ccccc2)c(C)c1/C=C1\C(=O)N(C)C(=S)N1C	7%	-12%	36%	-13%	2	?
Cc1ccc2c(c1)c(=O)c1ccccc1n2CCCC(=O)Nc1cc(Cl)ccc1C	2%	79µM*	?	-16%	.	?
Cc1ccc(C(CNC(=O)c2cccs2)N2CCC(C)CC2)o1 (configuration not stated)	.	.	.	.	.	33%
COc1cc(Nc2ncnc3scc(-c4ccc(Cl)cc4)c23)cc(OC)c1	.	.	.	.	.	-37%
CCn1cc(/C=N/NC(=O)COc2cccc3cccnc23)c2ccccc21	-2%	?	13µM*	?	-6	-5%
COCCNc1nc(NCc2cccs2)nc2ccsc12	.	.	.	.	4	10%
O=C(Nc1nnc(C2CC2)s1)C1Cc2ccccc2CN1C(=O)c1ccco1 (configuration not stated)	-46%	?	7.9µM*	28µM*	?	-20%
SMILES	Pol kappa inh	POLH inh	Pol beta inh	POLI inh	PI5P4K alpha inh	12-LOX inh
NC(=S)Nc1nc2ccccc2s1	-7%	-10%	-2%	56%	-4	6.3µM*
O=C(O)CN(CC(=O)O)Cc1cc2c(-c3ccccc3C(=O)O)c3cc(CN(CC(=O)O)CC(=O)O)c(=O)cc-3oc2cc1O	7.1µM*	.	.	.	.	.
COCCn1c(COc2ccccc2-c2ccccc2)n[nH]c1=S	.	.	.	.	.	28µM*
Cc1cc(=O)n2c3ccccc3nc2n1CC(=O)c1ccc2ccccc2c1	.	.	.	.	.	70%
Cc1cccc2c(-c3ccccc3)cc(=O)[nH]c12	1%	0%	6%	3%	-7	0%
O=C(Nc1cc(Cl)cc(Cl)c1)c1coc(=O)c(Br)c1	79µM*	?	28µM*	28µM*	-23	?
O=c1[nH]c(CN2CCc3ccccc32)nc2scc(-c3cccs3)c12	-19%	-4%	40µM*	-8%	-11	?
Cc1c(CCC(=O)N2CCCCC2)c(=O)oc2c(C)c(O)ccc12	.	.	.	.	.	9%
CN1CCN(c2ncc3nc(-c4cccs4)c(=O)n(Cc4cccs4)c3n2)CC1	-17%[60.1 µM]	.	.	.	.	?
CC(C)Cn1c(SCC(=O)NC(C)c2ccc(F)cc2F)nc2ncccc2c1=O (configuration not stated)	.	.	.	.	.	-29%
CCCC(=O)N1CCN(c2ccc(NC(=S)NC(=O)c3cccc(C)c3)cc2)CC1	-5%	-19%	16%	180%	0	16µM*
CCCC[C@]12Cc3cc(C#N)ccc3C(O1)c1c(c3ccccc3oc1=O)O2	.	.	33%[22.9 µM]	.	.	.
COc1ccc(C(=O)/C=C/c2cc(OC)c(O)c(OC)c2)c(F)c1	-7%	?	3%	-21%	1	45µM*
COc1ccc(OC)c(C(C)NC(=O)Cc2ccsc2)c1 (configuration not stated)	.	.	.	.	.	-13%
CCOC(=O)C1=C(C)NC(=O)NC1c1ccco1 (configuration not stated)	?	79µM*	35µM*	45µM*	.	-5%
COc1ccc(-c2cc(-c3n[nH]c(=S)n3-c3cc(OC)ccc3OC)[nH]n2)cc1	-8%	-13%	18%	-17%	-30	45µM*
COc1cccc(-c2nc(CS(=O)(=O)CC(=O)Nc3cccc(C(F)(F)F)c3)c(C)o2)c1	.	.	.	.	.	9%
O=C(Nc1ccc(Cl)cc1)c1csc(C(O)c2cccc(OC(F)(F)F)c2)n1 (configuration not stated)	.	.	.	.	.	14µM*
Cc1ccc2c(c1)c1c(n2CC(O)CNC2CCCCC2)CCCC1 (configuration not stated)	-6%	-16%	0%	-6%	-2	28µM*
CC1(C)Cc2c(C#N)c(OCC(=O)Nc3cccc(Cl)c3)nc(N3CCOCC3)c2CO1	.	.	.	.	.	-9%
Oc1ccc2ccccc2c1C=Nc1cc(Cl)cc(Cl)c1	.	.	.	.	.	-15%
CC1=C(C(=O)Nc2ccccc2)C(c2ccc(F)cc2)N=C(Nc2nc3ccccc3o2)N1 (configuration not stated)	.	.	.	.	.	-2%
CCNC(=S)NNC(=S)NCC1CCCO1 (configuration not stated)	.	.	.	.	.	39%
